Here are results for 58 molecules from ChEMBL document CHEMBL4513216, “Probing the Open Global Health Chemical Diversity Library for Multistage-Active Starting Points for Next-Generation Antimalarials” (ACS Infect Dis, 2020).

About 8,600 (12%) of roughly 69,000 compounds showed an effect of 50% or more. The list comes from a sample in which strong results are over-represented; it also holds similar structures and randomly drawn compounds.

For the test, the system named is Plasmodium berghei. Briefly: Screen against P. berghei liver stage (PbLuc), transformed with Luciferase, at 10uM. It counts as functional, HepG2. The conditions noted are these: tested at 10 uM.
`O=c1occ(CN2CCSCC2)c(O)c1CN1CCCC1`: the INHIBITION was 4.93%.

`Cc1nn(C)c(N(C)C)c1CNCc1ccnc(N2CCCC2)c1`: the INHIBITION is -44.3%.

As for `CN1CC(=O)N(c2ccccc2)CC12CCN(CCO)C2` (stereo not drawn), the INHIBITION was 41.3%.

Consider `O=C(CN(CC(O)c1ccc(F)cc1)C1CC1)NC1CCOCC1` (stereo not drawn), for which the INHIBITION is given as 22.6%.

Regarding `COCCO[C@H]1CCN(C(=O)c2ccco2)[C@H]1Cc1cnn(C)c1`, the INHIBITION is reported as -22.5%.

For the molecule `Cc1ccccc1CSc1nc(N)cc(N2CCOCC(CO)C2)n1` (stereo not drawn), the INHIBITION amounted to 46.6%.

As to `CC(CNC(=O)NCc1ccco1)N1CCc2sccc2C1` (stereo not drawn), the INHIBITION was determined as -12.5%.

`Cc1ncn(CCNC(=O)Nc2ccccc2)c(=O)c1C`: the INHIBITION is reported as -10.6%.

Consider `CN1CCCC(c2cccc(CCC(=O)NCc3ccccn3)n2)C1` (stereo not drawn), for which the INHIBITION is reported as 3.91%.

Regarding `CCN(CC)S(=O)(=O)N1CCc2nc(C3CCNCC3)ncc2C1`, the INHIBITION was found to be 32.3%.

As for `CN(CCCOc1ccccc1)C(=O)c1csc(-c2nnc[nH]2)n1`, the INHIBITION is listed as 53.9%.

As for `Cc1cc(O)nc(C2CN(CCO)CCO2)n1` (stereo not drawn), the INHIBITION is 50.8%.

In the case of `Cc1cnn(C2CN(CC(O)COCc3ccc4c(c3)OCO4)C2)c1` (stereo not drawn), the INHIBITION is given as 32.3%.

Regarding `CCc1nc2c(NCC3COc4cc(OC)ccc4C3)ncnc2o1` (stereo not drawn), the INHIBITION is given as 67.7%.

On to `Cc1cn2c(=O)c(-c3ccnc(NC4CCOCC4)n3)cnc2s1`, for which the INHIBITION turned out to be -9.27%.

`COCCN1C(=O)CO[C@H]2CN(CCCc3ccccc3)C[C@H]21`: the INHIBITION is on record as 51.9%.

With `CC(C(N)=O)N(C)Cc1ccccc1C(F)(F)F` (stereo not drawn), the INHIBITION is recorded as 56.8%.

Turning to `CC(C)c1nc(C2CCCN(C(=O)c3ccc4nncn4c3)C2)no1` (stereo not drawn), the INHIBITION stood at -43.6%.

With `Fc1cc(F)cc(CN2CCC(c3cc4ncccc4cn3)CC2)c1`, the INHIBITION is 32.3%.

`CC(=O)Nn1c(C)cc(CN2CCC(C(=O)N3CCCC3)CC2)c1C`: the INHIBITION is 52.8%.

As to `COc1c(C)cnc(CN2CCC(N(C)C(=O)C(C)OC)CC2)c1C` (stereo not drawn), the INHIBITION turned out to be -29.8%.

On to `Cc1noc(C)c1-c1cncc(C2CCCN2Cc2cn(C)cn2)n1` (stereo not drawn), for which the INHIBITION came out at 26.8%.

On to `Cc1cc(C)nc(C2CCCN2C(=O)c2coc(C)n2)n1` (stereo not drawn), for which the INHIBITION is on record as 20.2%.

`Cc1nc(C)n(CC2CCCN2CCOc2cccc(F)c2)n1` (stereo not drawn): the INHIBITION is 37.9%.

On to `CC(C(=O)Nc1ccc(Cl)cn1)N1CCc2nn(C)c(=O)cc2C1` (stereo not drawn), for which the INHIBITION is 6.23%.

As to `O=C(c1ccoc1)N1CC[C@@H](N2CCOCC2)[C@@H]1Cc1ccccc1`, the INHIBITION turned out to be 35.7%.

With `Cc1nc(N2CCC3(CCCN(C(C)C)C3=O)C2)c2sccc2n1` (stereo not drawn), the INHIBITION is given as 81.6%.

For the molecule `CC(O)CN(c1ccccc1)S(=O)(=O)c1cc(C(=O)O)cc2c1CCC2` (stereo not drawn), the INHIBITION is 19.7%.

`NC(=O)C1CCN(CC(=O)NCCn2cc(Cl)cn2)CC1`: the INHIBITION is recorded as 45.2%.

In the case of `O=C(NCc1cc(F)cc(Br)c1)C1(O)CCSCC1`, the INHIBITION stood at -26.2%.

In the case of `CN(C)C(=O)C1CCN(C2CCN(CC3CCC3)CC2)CC1`, the INHIBITION is given as 26.5%.

For `Cc1ccc2nc(CN(C)Cc3[nH]nc4c3CCC4)[nH]c2c1C`, the INHIBITION is reported as -59.5%.

`CCN(CC(=O)N(C)C)C(=O)c1ccc(-c2nc(C)cs2)cc1`: the INHIBITION worked out at 30.9%.

For the molecule `Cc1cc(CSC2CCCN(c3cnn(C)c3)C2=O)no1` (stereo not drawn), the INHIBITION came to 30.5%.

Turning to `CCCNC(=O)C1(Cc2cc(-c3ccccc3)no2)CCN(C(C)=O)C1` (stereo not drawn), the INHIBITION came to -3.94%.

Turning to `O=C(c1cc(Cl)c[nH]c1=O)N1C[C@H]2CC[C@@H](C1)N(Cc1ccccc1)C2`, the INHIBITION stood at -28.7%.

As to `Cc1cc(C(=O)N2CCCC(n3ccnc3)C2)c(C)n1C1CC1` (stereo not drawn), the INHIBITION is listed as 27.4%.

On to `CC(C)c1nn(C)c(N(C)C)c1CNC1CCN(C2CC2)CC1`, for which the INHIBITION came out at 12.8%.

Turning to `Cc1ccc(C2COCCN2C(=O)c2ccc(N(C)C)cc2)o1` (stereo not drawn), the INHIBITION turned out to be -0.79%.

For `COc1ccc(CN2CCn3cc(CNC(=O)C4CCC4)nc3C2)cc1`, the INHIBITION is on record as 19.5%.

Take `CC(C)n1[nH]c(=O)c2c1NC(=O)CC2c1cccc(O)c1` (stereo not drawn): the INHIBITION came out at -47%.

For the molecule `COc1ccc(Cl)cc1S(=O)(=O)N(C)CC(N)=O`, the INHIBITION turned out to be 23.5%.

Turning to `O=S(=O)(c1cccs1)N1CCCn2cnc(CO)c2C1`, the INHIBITION is on record as 26.3%.

Consider `Oc1nc(N2CCOCC2)nc2c1CCN(Cc1ccc(F)cc1)CC2`, for which the INHIBITION is recorded as 38.2%.

On to `CCN(CC)S(=O)(=O)CC(=O)N1CCc2ccc(Cl)cc21`, for which the INHIBITION turned out to be 26.8%.

In the case of `CC(C)=CCC1(C(=O)O)CCCN(c2ccnc(N)n2)C1` (stereo not drawn), the INHIBITION amounted to 15%.

As to `NC(=O)CCn1cc(CNCc2csc(N)n2)c2ccccc21`, the INHIBITION is given as 60.9%.

In the case of `CCc1ccccc1OC1CN(C(=O)CN(C)Cc2cccnc2)C1`, the INHIBITION was determined as -76.5%.

As to `O=C(CCOCC(F)(F)F)N1CCCC(n2ccnc2)C1` (stereo not drawn), the INHIBITION was -63.3%.

Consider `COc1ccc(CN2C[C@@H]3CCCO[C@@H]3[C@H](NC(=O)CC3CC3)C2)cc1`, for which the INHIBITION was determined as -3.52%.

On to `CCCNC(=O)c1ccc(S(=O)(=O)NCC2(COC)CCCC2)cc1`, for which the INHIBITION was determined as 89.7%.

Regarding `Cc1nc(C2CCCN2CCC(=O)N2CCc3ccccc32)no1` (stereo not drawn), the INHIBITION was 5.03%.

For `Cc1nn(C)c(N(C)C)c1CNCC(O)COc1ccccc1` (stereo not drawn), the INHIBITION turned out to be -56.9%.

Consider `COc1ccc(S(=O)(=O)N2CCC(O)(CN(C)C)C2)cc1` (stereo not drawn), for which the INHIBITION is on record as 38.2%.

On to `COc1ccc(OCCN(C)S(=O)(=O)c2cnn(C)c2)cc1`, for which the INHIBITION was found to be 11.5%.

Take `Cc1c(Cl)cccc1NC(=O)c1nc[nH]n1`: the INHIBITION came out at -1.16%.

For `CCC(C)[C@H](N)c1nnc(SCC(=O)Nc2cc(C)ccc2C)o1` (stereo partly drawn), the INHIBITION was 22.2%.

As to `O=C(NCC(=O)N1CCCCC1)c1sccc1C1CC1`, the INHIBITION was determined as 17.2%.
